PubChem BioAssay (NCATS)
Results filed as inconclusive are left out. The source made the active and inactive calls. The call rests on the fitted dose curve; in most records, active means well fitted curve in the direction sought with a large enough effect; inconclusive means small, poorly fitted or top-dose-only effect, or another doubt; inactive means no such curve, though single readings can be large; an effect the other way counts as inactive or inconclusive.

Assays:
[1] = qHTS of pediatric cancer cell lines to identify multiple opportunities for drug repurposing: Primary screen for DAOY cells (AID 1347090); further: nearly all actives have a fitted effect of over 55% in size
In short: (§1)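 Cell viability, CellTiter-Glo luminescence; 500-1,000 cells/well, 8- or 11-point titration, 48 h compound exposure at 37 degrees C, 5% CO2. Controls: DMSO neutral, bortezomib 2.3 µM final as positive.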

[2] = qHTS of pediatric cancer cell lines to identify multiple opportunities for drug repurposing: Primary screen for SJ-GBM2 cells (AID 1347091)
In short: as §1

[3] = qHTS of pediatric cancer cell lines to identify multiple opportunities for drug repurposing: Primary screen for A673 cells (AID 1347092); further: nearly all actives have a fitted effect of over 45% in size
In short: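 Cell viability of A673 measured by CellTiter-Glo ATP luminescence after 48 hours compound exposure. Dilution series spanned 0.78 nM to 46 µM (MIPE, 11-point) or 0.59 nM to 46 µM (NPC, 8-point); bortezomib 2.3 uM positive control.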

[4] = qHTS of pediatric cancer cell lines to identify multiple opportunities for drug repurposing: Primary screen for SK-N-MC cells (AID 1347093)
In short: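 Metabolically active cells were quantified by ATP-dependent luminescence (CellTiter-Glo, 15 min at room temperature) following 48 h treatment. Cells had been plated at 500-1,000 per well and settled for 5 h beforehand.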

[5] = qHTS of pediatric cancer cell lines to identify multiple opportunities for drug repurposing: Primary screen for BT-37 cells (AID 1347094)
In short: (§2)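 ATP-based luminescence (CellTiter-Glo) quantifies viability after a 48-hour exposure. Compounds are dosed across 8 or 11 final concentrations; DMSO and 2.3 µM bortezomib serve as controls.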

[6] = qHTS of pediatric cancer cell lines to identify multiple opportunities for drug repurposing: Primary screen for NB-EBc1 cells (AID 1347095)
In short: as §2

[7] = qHTS of pediatric cancer cell lines to identify multiple opportunities for drug repurposing: Primary screen for U-2 OS cells (AID 1347096); further: nearly all actives have a fitted effect of over 50% in size
In short: (§3)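 Cells (500-1,000/well) rested 5 h, then received compounds for 48 h; metabolically active cells were measured by CellTiter-Glo luminescence. Final concentrations spanned up to 46 µM (MIPE, 11-point) or 0.59 nM-46 µM (NPC, 8-point) in primary screens, 11-point in follow-ups.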

[8] = qHTS of pediatric cancer cell lines to identify multiple opportunities for drug repurposing: Primary screen for SK-N-SH cells (AID 1347098); further: nearly all actives have a fitted effect of over 65% in size
In short: as §3

[9] = qHTS of pediatric cancer cell lines to identify multiple opportunities for drug repurposing: Primary screen for NB1643 cells (AID 1347099); further: nearly all actives have a fitted effect of over 50% in size
In short: as §2

[10] = qHTS of pediatric cancer cell lines to identify multiple opportunities for drug repurposing: Primary screen for LAN-5 cells (AID 1347100)
In short: as §3

[11] = qHTS of pediatric cancer cell lines to identify multiple opportunities for drug repurposing: Primary screen for BT-12 cells (AID 1347101); further: nearly all actives have a fitted effect of over 25% in size
In short: as §3

[12] = qHTS of pediatric cancer cell lines to identify multiple opportunities for drug repurposing: Primary screen for Rh18 cells (AID 1347102); further: nearly all actives have a fitted effect of over 65% in size
In short: as §3

[13] = qHTS of pediatric cancer cell lines to identify multiple opportunities for drug repurposing: Primary screen for RD cells (AID 1347104); further: nearly all actives have a fitted effect of over 55% in size
In short: as §2

[14] = qHTS of pediatric cancer cell lines to identify multiple opportunities for drug repurposing: Primary screen for MG 63 (6-TG R) cells (AID 1347105); further: nearly all actives have a fitted effect of over 50% in size
In short: as §2

[15] = qHTS of pediatric cancer cell lines to identify multiple opportunities for drug repurposing: Primary screen for control Hh wild type fibroblast cells (AID 1347106); further: nearly all actives have a fitted effect of over 55% in size
In short: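 Cells (500-1,000/well) in growth media were settled 5 h at 37 degrees C, then given compounds for 48 h. Viability was read as CellTiter-Glo luminescence. Primary runs used MIPE at 11 points (0.78 nM-46 µM) and NPC at 8 points (0.59 nM-46 µM); follow-ups used 11 points.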

[16] = qHTS of pediatric cancer cell lines to identify multiple opportunities for drug repurposing: Primary screen for Saos-2 cells (AID 1347097); further: nearly all actives have a fitted effect of over 40% in size
In short: as §2

[17] = qHTS of pediatric cancer cell lines to identify multiple opportunities for drug repurposing: Primary screen for OHS-50 cells (AID 1347103); further: nearly all actives have a fitted effect of over 40% in size
In short: as §3

[18] = qHTS of pediatric cancer cell lines to identify multiple opportunities for drug repurposing: Primary screen for TC32 cells (AID 1347089); further: nearly all actives have a fitted effect of over 60% in size
In short: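 Luminescent ATP read-out (CellTiter-Glo) of metabolically active TC32 cells after 48 h exposure. Concentration-response curves came from 11-point (MIPE, 0.78 nM–46 µM) or 8-point (NPC, 0.59 nM–46 µM) primary titrations; follow-up used 11 points.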

Measured: Potency
Potency means the concentration at half of the fitted maximal effect.

O=C(Nc1cn[nH]c1-c1nc2ccc(CN3CCOCC3)cc2[nH]1)NC1CC1
active: [1] 3.72 µM | [2] 0.59 µM | [3] 1.48 µM | [4] 0.059 µM | [5] 12.2 µM | [6] 1.48 µM | [7] 4.69 µM | [8] 0.242 µM | [9] 5.26 µM | [10] 0.0105 µM | [11] 7.69 µM | [12] 0.935 µM | [13] 5.9 µM | [14] 7.43 µM | [15] 10.5 µM

CN(C)CC=CC(=O)Nc1cc2c(Nc3ccc(F)c(Cl)c3)ncnc2cc1O[C@H]1CCOC1
active: [1] 5.9 µM | [2] 3.72 µM | [3] 3.72 µM | [4] 1.66 µM | [5] 21.7 µM | [6] 9.35 µM | [7] 18.7 µM | [16] 10.5 µM | [8] 24.1 µM | [9] 0.296 µM | [10] 7.43 µM | [11] 21.7 µM | [12] 14.8 µM | [17] 3.06 µM | [13] 5.9 µM | [14] 14.8 µM

Cc1cc(Nc2cc(N3CCN(C)CC3)nc(Sc3ccc(NC(=O)C4CC4)cc3)n2)n[nH]1
active: [18] 0.93 µM | [3] 11.8 µM | [4] 0.418 µM | [6] 0.935 µM | [8] 21.5 µM | [9] 20.9 µM | [11] 21.7 µM | [12] 16.6 µM | [17] 6.85 µM | [13] 18.7 µM | [14] 18.7 µM
inactive: [5] | [7] | [16] | [15]

CC(C)(C)c1cc(NC(=O)Nc2ccc(-c3cn4c(n3)sc3cc(OCCN5CCOCC5)ccc34)cc2)no1
inactive: [18] | [7] | [8] | [9] | [10] | [11] | [12] | [15]
active: [4] 0.743 µM | [6] 16.6 µM | [16] 18.7 µM | [14] 23.5 µM

Cc1coc2c1C(=O)C(=O)c1c-2ccc2c1CCCC2(C)C
inactive: [18] | [7] | [8] | [14] | [15]
active: [2] 5.9 µM | [5] 21.7 µM | [6] 8.33 µM | [16] 1.66 µM | [11] 21.7 µM | [12] 20.9 µM

COc1cc(C(C)C)c2c(c1)S(=O)(=O)N(COc1cc(=O)n3cccc(OCCN4CCCCC4)c3n1)C2=O
active: [3] 7.43 µM | [4] 3.72 µM | [16] 26.4 µM | [9] 13.2 µM | [13] 20.9 µM
inactive: [18] | [7] | [11] | [14] | [15]

CN(C)CCCN=c1c2ccccc2n(C)c2[nH]c(=O)n(C)c(=O)c12
active: [1] 23.5 µM | [2] 1.87 µM | [3] 2.96 µM | [5] 4.85 µM | [6] 0.743 µM | [8] 4.29 µM | [9] 3.32 µM | [10] 2.09 µM | [11] 7.69 µM
inactive: [7] | [16]

CC1(C)O[C@@H]2C[C@@H]3[C@H]4C[C@@H](F)C5=CC(=O)C=C[C@]5(C)[C@@]4(F)[C@@H](O)C[C@]3(C)[C@]2(C(=O)CO)O1
active: [4] 9.35 µM
inactive: [18] | [5] | [6] | [7] | [16] | [8] | [10] | [11] | [12] | [17] | [14]

CNC(=O)c1ccc(-c2cnc3ncc(Cc4ccc5ncccc5c4)n3n2)cc1F
inactive: [18] | [5] | [7] | [16] | [8] | [9] | [10] | [11] | [12] | [17] | [13]

COCCOc1ccc2c(c1)ncn2-c1ccc2cccc(N3CCC(N)CC3)c2n1
active: [1] 23.5 µM | [2] 11.8 µM | [3] 4.69 µM | [5] 24.3 µM | [6] 23.5 µM | [7] 18.7 µM | [16] 18.7 µM | [8] 21.5 µM | [9] 23.5 µM | [11] 27.3 µM | [12] 26.4 µM | [17] 19.3 µM | [13] 29.6 µM | [14] 29.6 µM
inactive: [15]

C[C@@H](Oc1cc(-c2cnn(C3CCNCC3)c2)cnc1N)c1c(Cl)ccc(F)c1Cl
active: [18] 20.8 µM | [2] 0.0743 µM | [4] 2.35 µM | [6] 9.35 µM | [16] 9.35 µM | [8] 19.2 µM | [9] 3.72 µM | [10] 1.05 µM | [11] 24.3 µM | [12] 16.6 µM | [17] 2.43 µM | [13] 16.6 µM | [14] 18.7 µM
inactive: [15]
